Hits are enriched below; roughly 1.9% of the tested compounds scored in any of these assays.
eIF4H FP inh: human eIF4H binding inhibitors, primary screen, translation initiation inhibitor project, biochemical, uHTS, fluorescence polarization | Eukaryotic translation initiation factor 4H (Homo sapiens), Q15056 | eIF4H fluorescence polarization binding assay | inhibition, % at 35 µM | 0.94% of 290,000 active | AID 2012, 2009;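 further: calls also rest on retests at 20 µM and on dose response follow-up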
PABP polyA inh: PABP poly(A) RNA binding inhibitors, primary screen, biochemical, fluorescence polarization, uHTS | Polyadenylate-binding protein 1 (Homo sapiens), P11940 | calls only at 35 µM | 1% of 290,000 active | AID 2014, 2009;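 further: calls also rest on retests at 20 µM and on dose response follow-up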
eIF4E-4G inh: eIF4E–eIF4G protein interaction inhibitors, primary screen, biochemical, uHTS, TR-FRET, eIF4GI fragment; 0.37% of 220,000 active; Eukaryotic translation initiation factor 4E (Mus musculus) + Eukaryotic translation …; inhibition, % at 21.7 µM; AID 782, 2007; TR-FRET eIF4E-eIF4GI(517-606) binding, 2 h;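 active means inhibition above about 30%, limit read from the data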;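 further: 0% = full FRET control wells and 100% = background wells lacking eIF4GI fragment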
14-3-3 Bad inh: inhibitors of 14-3-3 zeta/Bad binding, primary screen, biochemical, TR-FRET, bovine 14-3-3 zeta | 14-3-3 protein zeta/delta (Bos taurus), P63103 | TR-FRET 14-3-3zeta/Dy647-pBad peptide displacement, 1 h | inhibition, % at 21.7 µM | 0.71% of 220,000 active | AID 781, 2007;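 active means inhibition above about 70%, limit read from the data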;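 further: 0% = full 14-3-3 plus peptide FRET controls and 100% = background without 14-3-3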
Target sequence (P63103 whole entry, looked up): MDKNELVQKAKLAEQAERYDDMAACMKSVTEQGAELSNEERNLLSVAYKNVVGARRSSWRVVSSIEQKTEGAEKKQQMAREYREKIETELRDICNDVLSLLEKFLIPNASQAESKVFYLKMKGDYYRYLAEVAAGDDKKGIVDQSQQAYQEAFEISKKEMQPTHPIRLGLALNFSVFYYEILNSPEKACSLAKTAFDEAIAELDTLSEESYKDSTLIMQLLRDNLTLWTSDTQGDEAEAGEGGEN
MLLE-PAM2 inh: inhibitors of PABP1 MLLE–PAM2 peptide binding, primary screen, biochemical, fluorescence polarization, FITC-PAM2, GST-MLLE; Polyadenylate-binding protein 1 (Homo sapiens), P11940; AID 588489, 2011; 0.36% of 360,000 active; inhibition, % at 20 µM; in the data active means inhibition above about 35%, passing the limit was not always enough;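 further: plate controls were DMSO wells with GST-MLLE for no effect and wells lacking GST-MLLE protein for full effect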
The depositor's hits bear a star; i = inactive; u = inconclusive; x = no result shown; + = active, no number; [ ] = dose if it differs, or a comment. Unless noted, how the calls were made is not given here.

SMILES | eIF4H FP inh | PABP polyA inh | eIF4E-4G inh | 14-3-3 Bad inh | MLLE-PAM2 inh
Cc1ccc(S(=O)(=O)N2CCN(C(C)C(=O)Nc3ccccc3-c3ccccc3)CC2)cc1 (centres undefined) | 7.4 | i | 32.4*[fluorescence artefact?] | 6.6 | -7.7
Cc1cccc2cc(-c3nc4ccc(C(=O)O)cc4[nH]3)c(=O)oc12 | 64.9* | i | x | x | -8.0
Cc1[nH]n(C(N)=S)c(=O)c1N=Nc1ccc(S(=O)(=O)N2CCCC2)cc1 | 2.5 | i | -3.7 | -3.2 | 41.6*
O=C(COc1ccc(/C=N/NC(=O)c2cc3ccccc3o2)cc1Cl)Nc1ccccc1 | -1.7 | i | -36.2 | 79.0* | -29.7
O=C(O)c1ccc(-n2c(=O)c3ccccc3c3ccccc3c2=O)cc1 | -8.5 | i | 1.5 | -3.9 | -7.9
COc1ccccc1CN1CCNC(=O)C1CC(=O)NCc1cn(C)nc1C (centres undefined) | 11.6 | i | -0.4 | -11.6 | -0.2
OCc1nc2nc(Cl)c(Cl)nc2[nH]1 | 51.9* | + | 6.8 | 2.2 | 9.8
C=CCNc1nc(NCc2ccccc2)c(C#N)c2c1CN(C)CC2 | u | u | 3.5 | -8.7 | 22.4
CCCOc1cccn2c(N(C=O)Cc3ccc(OC)cc3)c(CC)nc12 | x | x | x | x | -0.4
CC1(C(=O)NS(=O)(=O)C2CC2)CCN(C(=O)COCc2ccccc2)C1 (centres undefined) | x | x | x | x | -5.6
O=C(Nc1cccc(S(=O)(=O)N2CCCC2)c1)c1ccccc1OC(F)F | -6.9 | i | x | x | -51.6
Cc1nnc(NC(=O)CSc2ccccc2N)s1 | -5.0 | i | x | x | -4.9
c1ccc2c(CSc3nnc(-c4ccncc4)o3)cccc2c1 | -3.0 | i | 11.0 | 78.0* | 18.6
O=C(COc1ccc(/C=N/NC(=O)c2ccccc2O)cc1)Nc1ccccc1 | 61.2 | + | 9.3 | -1.4 | 9.4
CCN(CC)CCN1C(=O)c2cccc3cc(N)cc(c23)C1=O | 91.4* | + | 8.4 | -8.4 | 105.3
CCCCCC(=O)N1CC2(CC)CN(C(=O)CCCCC)CC(CC)(C1)C2=O | 98.6* | + | 1.5 | 1.7 | -8.2
COc1ccc(C(=O)Nc2ccc3nc4n(c(=O)c3c2)CCCC4)cc1[N+](=O)[O-] | -2.1 | + | 0.6 | 11.0 | x
O=C(Nc1nccs1)c1ccc(COc2c(F)c(F)cc(F)c2F)cc1 | 2.8 | i | x | x | 9.6
COc1ccccc1-n1nnnc1SCC(=O)Nc1ccc(C)c(N)c1 | -5.6 | i | x | x | -2.2
COCCc1nc2ccc(C(=O)N(C)Cc3cccc(-n4nc(C)cc4C)c3)cc2o1 | -12.2 | i | x | x | 6.2
CCOC(=O)CCSc1nc(-c2ccc3c(c2)OCO3)cc(C(F)(F)F)c1C#N | -6.2 | i | -16.5 | 3.6 | -4.6
O=C(CCC(=O)c1cccs1)NCc1ccccc1Cl | x | x | x | x | -1.8
O=C(Nc1cccc(NC(=O)c2cccs2)c1)c1ccc2c(c1)OCCO2 | -10.6 | i | 3.2 | -7.8 | 4.5
O=C(CN1CC(=O)Nc2ccccc21)Nc1ccc(F)c(F)c1 | -0.8 | i | -0.9 | -11.3 | -23.1
COc1ccc(OC)c(N/C(C)=C/C(=O)c2ccccc2)c1 | 1.2 | i | 17.0 | -7.6 | 10.5
SMILES | eIF4H FP inh | PABP polyA inh | eIF4E-4G inh | 14-3-3 Bad inh | MLLE-PAM2 inh
COc1ccc(CNC(=O)Nc2nc(C(N)c3ccccc3)cs2)cc1 (centres undefined) | x | x | x | x | -3.2
COc1ccc(CCn2c(=N)c(S(=O)(=O)c3ccc(C)cc3)cc3c(=O)n4ccccc4nc32)cc1 | u | + | x | x | 79.3
COc1ccc(NC(=O)Nc2nc3c(s2)CCCC3)cc1 | 79.9* | + | 1.4 | -5.5 | 0.0
COc1ccc(C2CC(c3c(O)cc(C)oc3=O)=NCCS2)c(OC)c1 (centres undefined) | 73.8* | + | 5.5 | 6.4 | -29.9
Cc1c(NC(=O)Oc2ccccc2)sc(=S)n1C | -3.3 | i | -1.4 | -3.4 | 38.6*
O=S(=O)(c1cccs1)N1CN(Cc2cccs2)c2nc3ccccc3nc21 | -0.4 | i | -9.8 | -5.5 | -12.6
Cc1ccc(-n2c(C)cc(/C([O-])=C(/C(=S)Nc3ccc(F)c(Cl)c3)[n+]3ccccc3)c2C)cc1 | 21.2 | i | -28.5 | -30.1 | -37.8
O=C(O)CSc1c2c(nc3cc(C(=O)N4CCOCC4)ccc13)CCCC2 | 1.3 | i | 5.3 | 81.8* | 30.4
c1ccc(OCc2nn3c(-c4ccncc4)nnc3s2)cc1 | -6.4 | i | 1.9 | 15.1 | -4.2
Cc1ccc(-c2nc3cccnc3s2)cc1NC(=O)C1c2ccccc2Oc2ccccc21 | -1.3 | i | -12.6 | 78.1* | -48.3
CC(C)(C)NC(=O)CSc1nnc(-c2ccccn2)n1Cc1ccccc1 | -2.9 | i | 2.4 | -3.2 | 0.9
O=C(Nc1sc2c(c1C(=O)c1ccc(Cl)cc1)CCCC2)c1cccnc1 | -10.0 | i | 7.7 | 70.9* | 11.8
CCCC(NC(=S)NCC1CCCO1)C12CC3CC(CC(C3)C1)C2 (centres undefined) | 0.1 | i | -3.5 | 7.0 | -45.2
O=C(CN1CCN(c2ccccc2O)CC1)Nc1ccc2c(c1)CCC2 | 2.2* | + | 3.9 | 3.2 | -6.6
CCOC(=O)C1CCN(C(=O)Cn2nc(C)n3c(cc4cc(F)ccc43)c2=O)CC1 | -8.8 | i | x | x | 8.1
COc1ccc(OC)c(S(=O)(=O)N2CCCC(C(=O)N3CCCCCC3)C2)c1 (centres undefined) | -10.4 | i | x | x | -10.1
O=C(O)c1ccn(Cn2cnc3ccccc32)n1 | 3.0 | i | -4.6 | 75.8* | 3.8
CC(=O)N1CC=CC1(CC(C)C)C(=O)NCCN1CCOCC1 (centres undefined) | 5.2 | i | 0.7 | -1.5 | -7.3
CCOc1ccc(C(C)NC(=O)c2ccc3c(c2)NC(=O)C(C)S3)cc1OCC (centres undefined) | x | x | x | x | -8.3
Cc1ccc2nc(Cl)c(C3CC(c4ccco4)=NN3C(=O)CCCC(=O)O)cc2c1 (centres undefined) | 16.6 | i | 0.3 | 1.4 | -2.0
Cc1ccc([N+](=O)[O-])cc1NC(=S)NC(=O)c1cccnc1 | -4.8 | i | 1.3 | 47.8 | 41.4*
COCCNC(=S)N/N=C(\C)c1ccccc1O | 6.5 | i | -1.9 | 1.4 | 43.6*
Cn1c(=O)oc2cc(S(=O)(=O)N3CCN(c4cccc(Cl)c4)CC3)ccc21 | 103.1* | + | -1.6 | 4.1 | -6.8
Cc1cc(-c2ccco2)c(C#N)c2nc3ccccc3n12 | 88.4* | + | x | x | 16.0
CCOC(=O)c1sc(N)nc1C(C)(C)C | 0.0 | i | 7.4 | 74.1* | 18.0
